Data as given in PubChem BioAssay (NCI).
The panel holds about 79,000 compounds, 15% with a hit somewhere; the sample as a whole holds those more often. Calls of active or inactive are those of the source. Rule as the data show it: active = growth inhibition above about 70%; inactive = the rest.

Key:
[1] = NCI Yeast Anticancer Drug Screen. Data for the wt1 strain (AID 149);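 also: 0% = growth of vehicle-treated wt1 cultures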; details: S. cerevisiae wt1 strain (SPY 50644) growth inhibition, hits give high values
Summary of the method: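 Vehicle-normalised growth inhibition; strain wt1; compound exposure.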

[2] = NCI Yeast Anticancer Drug Screen. Data for the rad50EPP+ strain (AID 151);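 also: 0% = growth of vehicle-treated control cultures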; details: S. cerevisiae rad50 mutant strain, hits give high values
Summary of the method: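 Vehicle-normalised growth inhibition; rad50EPP+ yeast strain, altered in DNA damage repair, compound-treated.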

[3] = NCI Yeast Anticancer Drug Screen. Data for the mgt1 strain (AID 153); details: S. cerevisiae mgt1 mutant growth inhibition, hits give high values
Summary of the method: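 Vehicle-normalized growth inhibition is determined in mgt1 yeast, a strain selected for a defined alteration in DNA repair or cell cycle control.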

[4] = NCI Yeast Anticancer Drug Screen. Data for the rad50 strain (AID 155);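 also: 0% = growth of vehicle-only cultures of the same strain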; details: S. cerevisiae rad50 strain growth inhibition, hits give high values
Summary of the method: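 A DNA repair-deficient yeast mutant serves as the test organism; compound-induced growth inhibition is calculated against vehicle-treated cells.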

[5] = NCI Yeast Anticancer Drug Screen. Data for the mec2-1 strain (AID 157); details: S. cerevisiae mec2-1 strain, hits give high values
Summary of the method: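 Mutant yeast (mec2-1) grown with compound; growth inhibition relative to vehicle control reported.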

[6] = NCI Yeast Anticancer Drug Screen. Data for the sgs1 mgt1 strain (AID 161);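 also: 0% = growth of cultures given vehicle only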; details: S. cerevisiae sgs1 mgt1 strain, hits give high values
Summary of the method: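 This yeast growth screen uses a strain with defined DNA-repair lesions; compound-treated growth is compared with vehicle-treated growth.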

[7] = NCI Yeast Anticancer Drug Screen. Data for the CLN2oe strain (AID 163);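 also: 0% = growth of vehicle-only control cultures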; details: S. cerevisiae CLN2oe strain, hits give high values
Summary of the method: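 Compounds are applied to yeast harbouring a defined cell-cycle control change; reduced growth compared with vehicle-treated controls gives the value.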

[8] = NCI Yeast Anticancer Drug Screen. Data for the cln2 rad14 strain (AID 165);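 also: 0% = growth equal to vehicle treated cultures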; details: S. cerevisiae cln2 rad14 strain, hits give high values
Summary of the method: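 Readout is yeast growth inhibition versus vehicle-treated controls, using a strain with cln2 and rad14 alterations exposed to compound.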

[9] = NCI Yeast Anticancer Drug Screen. Data for the bub3 strain (AID 167); details: S. cerevisiae bub3 mutant strain, hits give high values
Summary of the method: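 Inhibition values come from growth of compound-treated mutant yeast normalised to vehicle-treated controls.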

[10] = NCI Yeast Anticancer Drug Screen. Data for the wt2 strain (AID 169);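 also: 0% = growth of vehicle-treated yeast cultures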; details: S. cerevisiae wt2 strain growth inhibition, hits give high values
Summary of the method: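 Against vehicle-treated controls, the growth of yeast exposed to each compound was compared, and the inhibition was recorded.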

[11] = NCI Yeast Anticancer Drug Screen. Data for the mlh1 strain (AID 171);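 also: 0% = growth of vehicle-treated control cultures of the same strain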; details: S. cerevisiae mlh1 strain growth inhibition, hits give high values
Summary of the method: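 Measured: yeast growth. Reference: vehicle-treated controls. Organism: strain with a defined alteration affecting DNA damage repair or cell cycle control, treated with compound.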

[12] = at 5.0 µM (retest, dose inferred, filed as 0.5)
[13] = at 50.0 µM (retest, dose inferred, filed as 5.0)

Measured: growth inhibition

CC(C)c1ccc(C2NC(=S)NC3=C2c2ccccc2C3=O)cc1 (stereo not given)
inactive: [1]; at 1.2 µM 16% | [1]; at 3.7 µM 6% | [1]; at 11.0 µM 18% | [1]; at 33.0 µM 17% | [1]; at 100.0 µM 17% | [2]; at 1.2 µM 23% | [2]; at 3.7 µM 21% | [2]; at 11.0 µM 16% | [2]; at 33.0 µM 15% | [2]; at 100.0 µM 3% | [3]; at 1.2 µM 3% | [3]; at 3.7 µM -4% | [3]; at 11.0 µM 7% | [3]; at 33.0 µM 19% | [3]; at 100.0 µM 50% | [4]; at 1.2 µM 24% | [4]; at 3.7 µM 24% | [4]; [12] 22% | [4]; at 11.0 µM 27% | [4]; at 33.0 µM 32% | [4]; [13] 31% | [4]; at 100.0 µM 54% | [5]; at 1.2 µM 17% | [5]; at 3.7 µM 11% | [5]; [12] -8% | [5]; at 11.0 µM -7% | [5]; at 33.0 µM 9% | [5]; [13] -11% | [5]; at 50.0 µM 64.1% | [5]; at 100.0 µM 28% | [6]; [12] 43% | [6]; [13] 24% | [7]; at 1.2 µM -9% | [7]; at 3.7 µM -5% | [7]; at 11.0 µM -5% | [7]; at 33.0 µM -8% | [7]; at 100.0 µM 18% | [8]; [12] -9% | [8]; [13] 26% | [8]; at 50.0 µM 66.8% | [9]; at 1.2 µM -3% | [9]; at 3.7 µM 4% | [9]; [12] -25% | [9]; at 11.0 µM 27% | [10]; at 1.2 µM 0% | [10]; at 3.7 µM 1% | [10]; at 11.0 µM 14% | [10]; at 33.0 µM 22% | [10]; at 100.0 µM 41% | [11]; at 1.2 µM 10% | [11]; at 3.7 µM -1% | [11]; at 11.0 µM 3% | [11]; at 33.0 µM 26% | [11]; at 100.0 µM 52%
active: [4]; at 50.0 µM 86.8% | [6]; at 50.0 µM 78% | [9]; at 33.0 µM 81% | [9]; [13] 87% | [9]; at 50.0 µM 89.7% | [9]; at 100.0 µM 88%
